Assay [1] is described as follows: antimalarial activity against Dd2 strain (AID 2302;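 active = growth inhibition above 50% at the single 2 µM test dose, taken to imply half-maximal potency below 2 µM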;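 note: 0% = DMSO untreated growth and 100% = chloroquine plus artemisinin killed control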). The following applies: P. falciparum Dd2 in RBCs, LDH growth readout, 72 h; at 2 µM; hits give high values.
Assay [2] is described as follows: human hepatoma cell viability loss – ATP luminescence, cytotoxicity control for P. falciparum antimalarial project, primary screen (AID 2303;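 active = inhibition above 50%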;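 note: 0% = DMSO wells and 100% = digitonin-killed cells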). The conditions noted are these: HepG2 viability, 24-48 h, at 10 µM, hits give high values.
The target of assay [3] is L-lactate dehydrogenase (Plasmodium falciparum (isolate CDC / Honduras)) (UniProt Q27743). Put plainly: PfLDH activity inhibition – cell lysate, 3D7 strain, counter-screen for P. falciparum growth inhibition project (AID 2304).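 Note: 0% = vehicle and 100% = reference inhibitor.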 The conditions noted are these: P. falciparum 3D7 crude extract, LDH APAD/NBT absorbance; at 2 µM; hits give high values. On the technique in general: Counterscreens check selectivity or assay interference.
Chain of L-lactate dehydrogenase (Plasmodium falciparum (isolate CDC / Honduras)) (Q27743 whole entry, looked up): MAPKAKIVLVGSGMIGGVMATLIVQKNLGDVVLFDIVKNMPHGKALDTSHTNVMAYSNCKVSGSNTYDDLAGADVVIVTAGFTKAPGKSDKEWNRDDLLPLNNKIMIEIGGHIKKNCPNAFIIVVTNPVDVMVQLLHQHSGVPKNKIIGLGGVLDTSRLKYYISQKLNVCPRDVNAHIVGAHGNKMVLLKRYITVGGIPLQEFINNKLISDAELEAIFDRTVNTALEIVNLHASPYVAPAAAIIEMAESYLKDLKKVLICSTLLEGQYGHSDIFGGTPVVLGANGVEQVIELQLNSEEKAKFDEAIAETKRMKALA

A short description of assay [4]: inhibition of 3D7 malaria parasite growth – strain 3D7 (AID 2306).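 Note: 0% = DMSO wells and 100% = chloroquine plus artemisinin control wells.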 The conditions noted are these: P. falciparum 3D7 erythrocytic growth, LDH absorbance, 72 h; at 2 µM; hits give high values.
The target in assay [5] is Calcium-dependent protein kinase 1 (Plasmodium falciparum (isolate 3D7)) (UniProt P62344). Kind of assay: PfCDPK1 kinase inhibitors, biochemical, TCAMS library (AID 1159585; cut-off not given, nearly all actives have IC50 up to about 0.98 µM;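 note: inhibitors leave more ATP so luminescence rises with inhibition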). The conditions noted are these: recombinant PfCDPK1, Kinase-Glo ATP depletion luminescence.
Chain of Calcium-dependent protein kinase 1 (Plasmodium falciparum (isolate 3D7)) (P62344 whole entry, looked up): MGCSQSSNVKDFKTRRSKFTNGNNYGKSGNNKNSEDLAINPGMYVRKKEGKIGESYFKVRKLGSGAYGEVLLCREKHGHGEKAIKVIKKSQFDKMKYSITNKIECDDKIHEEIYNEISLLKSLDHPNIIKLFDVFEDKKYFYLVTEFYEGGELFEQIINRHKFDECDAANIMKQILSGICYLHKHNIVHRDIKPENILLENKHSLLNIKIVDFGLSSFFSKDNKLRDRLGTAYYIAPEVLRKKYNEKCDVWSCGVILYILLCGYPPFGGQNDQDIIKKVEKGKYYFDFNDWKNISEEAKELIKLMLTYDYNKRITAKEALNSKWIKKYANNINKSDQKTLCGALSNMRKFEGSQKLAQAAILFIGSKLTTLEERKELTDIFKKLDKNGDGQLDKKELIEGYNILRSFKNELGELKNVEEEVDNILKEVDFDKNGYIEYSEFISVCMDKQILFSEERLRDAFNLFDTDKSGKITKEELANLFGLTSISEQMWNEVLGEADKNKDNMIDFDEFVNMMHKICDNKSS
Assay [6] addresses Plasmodium falciparum protein kinase 6 (PK6, PF3D7_1337100) (UniProt Q8IDW1). Kind of assay: PfPK6 kinase inhibitors, biochemical, TCAMS library (AID 1159586). The following applies: recombinant PfPK6, Kinase-Glo ATP depletion luminescence. A general note: In Kinase-Glo more light means more ATP remaining.
The target of assay [7] is Protein kinase 7 (PK7), Plasmodium falciparum 3D7 (PF3D7_0213400) (UniProt Q7YTF7). Kind of assay: inhibition of Plasmodium PK7 catalytic activity – biochemical, TCAMS antimalarial set, Kinase-Glo luminescence (AID 1159587). The conditions noted are these: recombinant PfPK7, Kinase-Glo ATP depletion luminescence.
Chain of Protein kinase 7 (PK7), Plasmodium falciparum 3D7 (PF3D7_0213400) (Q7YTF7 1-343): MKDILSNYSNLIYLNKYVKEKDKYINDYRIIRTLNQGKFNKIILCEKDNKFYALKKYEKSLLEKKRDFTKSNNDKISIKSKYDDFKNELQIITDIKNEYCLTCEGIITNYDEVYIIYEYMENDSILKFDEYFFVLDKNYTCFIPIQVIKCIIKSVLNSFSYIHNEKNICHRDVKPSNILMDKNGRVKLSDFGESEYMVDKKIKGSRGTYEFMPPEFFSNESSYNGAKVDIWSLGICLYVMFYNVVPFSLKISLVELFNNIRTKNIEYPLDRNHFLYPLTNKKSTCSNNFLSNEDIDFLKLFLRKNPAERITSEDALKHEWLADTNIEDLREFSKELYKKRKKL
The target in assay [8] is Calcium-dependent protein kinase 4 (Plasmodium falciparum (isolate 3D7)) (UniProt Q8IBS5). Kind of assay: PfCDPK4 kinase inhibitors, biochemical, TCAMS library (AID 1159588; cut-off not given, nearly all actives have IC50 up to about 0.91 µM). The conditions noted are these: recombinant PfCDPK4, Kinase-Glo ATP depletion luminescence.
Chain of Calcium-dependent protein kinase 4 (Plasmodium falciparum (isolate 3D7)) (Q8IBS5 whole entry, looked up): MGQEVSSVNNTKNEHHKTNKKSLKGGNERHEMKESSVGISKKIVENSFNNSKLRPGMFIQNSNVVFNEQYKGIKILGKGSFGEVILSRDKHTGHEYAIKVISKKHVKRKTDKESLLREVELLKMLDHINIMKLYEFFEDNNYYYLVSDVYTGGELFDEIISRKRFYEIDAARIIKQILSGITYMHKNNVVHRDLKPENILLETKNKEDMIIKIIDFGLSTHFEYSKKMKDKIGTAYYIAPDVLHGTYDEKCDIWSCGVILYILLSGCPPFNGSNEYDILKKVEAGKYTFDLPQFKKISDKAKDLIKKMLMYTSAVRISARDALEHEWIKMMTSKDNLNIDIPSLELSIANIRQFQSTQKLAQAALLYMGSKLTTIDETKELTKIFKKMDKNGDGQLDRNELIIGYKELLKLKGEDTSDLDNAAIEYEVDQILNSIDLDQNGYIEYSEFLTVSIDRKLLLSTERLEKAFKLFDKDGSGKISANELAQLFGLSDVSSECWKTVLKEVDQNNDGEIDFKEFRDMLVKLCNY

Structures are written as SMILES. Unmarked numbers belong to inactive results. For some of these results: Entries with a potency or affinity are not part of this list. Activity calls are given as the source filed them. Unless noted, the rule behind the calls is not given here.

Chain of Plasmodium falciparum protein kinase 6 (PK6, PF3D7_1337100) (Q8IDW1 1-305): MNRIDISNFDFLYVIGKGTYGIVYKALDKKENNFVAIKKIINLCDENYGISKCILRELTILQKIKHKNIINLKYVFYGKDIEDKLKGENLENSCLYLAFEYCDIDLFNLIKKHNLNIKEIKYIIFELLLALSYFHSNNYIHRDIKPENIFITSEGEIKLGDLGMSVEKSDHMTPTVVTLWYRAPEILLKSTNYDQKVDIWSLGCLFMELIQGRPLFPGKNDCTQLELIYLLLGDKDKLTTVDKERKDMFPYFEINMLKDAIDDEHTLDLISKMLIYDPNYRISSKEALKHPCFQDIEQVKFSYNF

Usually inhibition stands for the relative decrease from the control value, in per cent. For `Nc1c2c(nc3ccc(NC(=O)CCCc4ccccc4)cc13)CCCC2`, the growth inhibition in assay [1] was 42%; in assay [4] it was 101% (active). For the same molecule, the values for the inhibition in assay [2] and in assay [3] were 73% (active) and -1%, respectively. Moreover, the outcome in assay [5], in assay [6], in assay [7] and in assay [8] was inactive.
As to `COc1cccc(Nc2nc(Nc3cccc(C#N)c3)cc(-c3ccncc3)n2)c1`, the figures for the growth inhibition in assay [1] and in assay [4] were 46% and 100% (active), respectively. Further, the inhibition in assay [2] is 28%; in assay [3] it was 1%. The outcome in assay [5], in assay [6], in assay [7] and in assay [8] was inactive.
`Fc1ccc2nc(-c3ccc(-c4ccc(CNCCN5CCNCC5)cc4)cc3)[nH]c2c1`: the growth inhibition was 70% (active) in assay [1] and 96% (active) in assay [4]. The inhibition is 94% (active) in assay [2] and -3% in assay [3]. The outcome in assay [5], in assay [6], in assay [7] and in assay [8] was inactive.
Take `FC(F)(F)c1ccc2nc(-c3ccc(-c4ccc(CNCCN5CCNCC5)cc4)cc3)[nH]c2c1`: the growth inhibition in assay [1] is 74% (active); in assay [4] it was 92% (active). Also, the inhibition is 13% in assay [2] and -4% in assay [3]. The result in assay [5], in assay [6], in assay [7] and in assay [8] was inactive.
Take `Cn1c(NC2=NC3(c4ccccn4)N=C(Nc4nc5ccccc5n4C)NC3(c3ccccn3)N2)nc2ccccc21` (stereo not given): the figures for the growth inhibition in assay [1] and in assay [4] were 44% and 99% (active), respectively. Also, the inhibition is 12% in assay [2] and 0% in assay [3]. In addition, the outcome in assay [5], in assay [6], in assay [7] and in assay [8] was inactive.
For the molecule `O=C1C=Cc2ccccc2/C1=C/c1sc(=NCc2ccccc2)n(Cc2ccccc2)c1O`, the growth inhibition in assay [1] and in assay [4] was 98% (active) each time. Also, the inhibition in assay [2] was 0%; in assay [3], -7%. In addition, the result in assay [5], in assay [6], in assay [7] and in assay [8] was inactive.
Regarding `CCOC(=O)NC1=NC(C)(C)N(OCCCOc2cc(Cl)c(Cl)cc2Cl)C(NC(=O)OCC)=N1`, the growth inhibition was 97% (active) in assay [1] and 91% (active) in assay [4]. Also, the inhibition in assay [2] is 63% (active); in assay [3] it was 5%. Moreover, the result in assay [5], in assay [6], in assay [7] and in assay [8] was inactive.
Consider `CC(=O)Nc1cccc(CNc2cc(C)nc(Nc3ccc(C)cc3)n2)c1`, for which the growth inhibition in assay [1] is 23%; in assay [4] it was 82% (active). The inhibition in assay [2] is 18%; in assay [3], 0%. Moreover, the result in assay [5], in assay [6], in assay [7] and in assay [8] was inactive.
In the case of `N#Cc1cc(C(=O)Nc2ccccc2)c(N)nc1SCC(=O)Nc1ccc(Br)cc1`, the growth inhibition in assay [1] was 66% (active); in assay [4] it was 101% (active). The inhibition is 11% in assay [2] and 1% in assay [3]. Besides, the outcome in assay [5], in assay [6], in assay [7] and in assay [8] was inactive.
`CSc1ccc(CN2CCC(CNC(=O)c3cc(-c4ccccc4F)cs3)C2)cc1` (stereo not given): the figures for the growth inhibition in assay [1] and in assay [4] were 13% and 90% (active), respectively. Also, the inhibition is 32% in assay [2] and 2% in assay [3]. Further, the outcome in assay [5], in assay [6], in assay [7] and in assay [8] was inactive.
Consider `COc1cc(C(=O)Nc2cccc(-c3nc4ccccc4[nH]3)c2)cc(OC)c1OC`, for which the growth inhibition is 41% in assay [1] and 99% (active) in assay [4]. Also, the inhibition was 25% in assay [2] and -3% in assay [3]. Besides, the result in assay [5], in assay [6], in assay [7] and in assay [8] was inactive.
Regarding `COc1ccccc1C(C)NCC(=O)Nc1ccccc1Sc1ccccc1` (stereo not given), the growth inhibition in assay [1] was 7%; in assay [4], 89% (active). Also, the inhibition was -7% in assay [2] and -1% in assay [3]. The outcome in assay [5], in assay [6], in assay [7] and in assay [8] was inactive.
For `Cc1ccc(NC(=S)NC2CCN(CCCCCNC(=O)/C=C/c3ccc(Cl)c(Cl)c3)CC2)cc1Cl`, the growth inhibition in assay [1] is 56% (active); in assay [4] it was 100% (active). The inhibition in assay [2] was 45%; in assay [3], 7%. The outcome in assay [5], in assay [6], in assay [7] and in assay [8] was inactive.
With `CN(C)CCOc1cccc(NC(=O)Nc2ccc(-c3ccccc3)cc2)c1`, the growth inhibition was 16% in assay [1] and 90% (active) in assay [4]. Also, the results for the inhibition in assay [2] and in assay [3] were 11% and -1%, respectively. In addition, the result in assay [5], in assay [6], in assay [7] and in assay [8] was inactive.
With `CS(=O)(=O)c1ccc(CNCc2ccc(-c3cccc(-c4nc5ccc(C(F)(F)F)cc5[nH]4)c3)cc2)cc1`, the growth inhibition in assay [1] was 100% (active); in assay [4], 102% (active). Moreover, the inhibition in assay [2] was 54% (active); in assay [3], 8%. The result in assay [5], in assay [6], in assay [7] and in assay [8] was inactive.
For the molecule `COc1ccc2nccc([C@@H](O)CN3CCC(NC(=O)/C=C/c4cc([N+](=O)[O-])ccc4OC)CC3)c2c1`, the growth inhibition in assay [1] was 76% (active); in assay [4], 99% (active). For the same molecule, the values for the inhibition in assay [2] and in assay [3] were 12% and -1%, respectively. Also, the result in assay [5], in assay [6], in assay [7] and in assay [8] was inactive.
Turning to `N#Cc1ccc(CN2CCC(Oc3ccc(NC(=O)c4cccs4)cc3Cl)CC2)cc1`, the growth inhibition was 96% (active) in assay [1] and 95% (active) in assay [4]. Further, the inhibition in assay [2] was 26%; in assay [3], -1%. Besides, the result in assay [5], in assay [6], in assay [7] and in assay [8] was inactive.
With `CCCN=CNc1cc(-c2csc(N=C(N)N)n2)cc([N+](=O)[O-])c1`, the growth inhibition was 1% in assay [1] and 91% (active) in assay [4]. The figures for the inhibition in assay [2] and in assay [3] were 12% and -3%, respectively. Besides, the outcome in assay [5], in assay [6], in assay [7] and in assay [8] was inactive.
For `c1cc(-c2ccc(CNCCCn3ccnc3)cc2)cc(-c2nc3ccccc3[nH]2)c1`, the growth inhibition in assay [1] is 100% (active); in assay [4], 101% (active). Also, the inhibition in assay [2] was 17%; in assay [3], 5%. In addition, the outcome in assay [5], in assay [6], in assay [7] and in assay [8] was inactive.
As for `COc1ccc(NC(=O)Nc2ccc(-c3ccccc3)cc2)cc1Cn1cnc(N2CCCNCC2)cc1=O`, the figures for the growth inhibition in assay [1] and in assay [4] were 38% and 101% (active), respectively. In addition, the inhibition in assay [2] was 24%; in assay [3], 8%. Also, the outcome in assay [5], in assay [6], in assay [7] and in assay [8] was inactive.

The record behind these values is PubChem BioAssay.
